# Screening data: PubChem, National Center for Advancing Translational Sciences (NCATS)
# Rows were chosen to be rich in hits. Some 15% of all compounds tested hit in one or more screens of this group.
# SARS PLpro yeast – qHTS of Yeast-based Assay for SARS-CoV PLP; S. cerevisiae expressing SARS-CoV PLpro, growth rescue; Potency, µM (highest dose often 32.9 µM), usual class: activators; AID 485353, 2010; actives 0.19% (n = 330,000); calls by dose curve; further: nearly all actives have a fitted effect of over 55% in size
# Pf growth 48h – Primary qHTS for delayed death inhibitors of the malarial parasite plastid, 48 hour incubation; P. falciparum luciferase growth in erythrocytes, 48 h; Potency, µM (highest dose often 28.7 µM), most hits filed as inhibitors; actives 5.9% (n = 310,000)
#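 A one-generation exposure of luciferase-tagged malaria parasites in RPMI 1640/Albumax erythrocyte culture, 37 C and 5% CO2. Inhibition is inferred from decreased luminescence after adding detection reagent.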
# Pf growth 96h – Primary qHTS for delayed death inhibitors of the malarial parasite plastid, 96 hour incubation; P. falciparum luciferase reporter growth, 96 h; Potency, µM (doses to about 28.7 µM), most hits filed as inhibitors; actives 6.9% (n = 320,000)
#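 Parasite growth measured via integrated firefly luciferase reporter in P. falciparum. Infected erythrocytes at 2% hematocrit, 0.05% parasitemia final were treated 96 hours at 37 C under 5% CO2, and luminescence was read.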
# Sm TGR inh – qHTS Assay for the Inhibitors of Schistosoma Mansoni Peroxiredoxins; Schistosoma mansoni thioredoxin glutathione reductase (TGR), Q962Y6; purified TGR, DTNB reduction, TNB absorbance 405 nm; Potency, µM (doses to about 114 µM), usual class: inhibitors; actives 3% (n = 360,000); further: nearly all actives have a fitted effect of over 60% in size
#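 First, TGR (20 nM dispensed) and NADPH were mixed with compound. Second, a 15 min room-temperature incubation followed. Third, further NADPH and then DTNB were added to start the reaction. Finally, TNB absorbance was monitored kinetically.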
# HCMV inh – qHTS Assay for inhibitors of the human cytomegalovirus (HCMV). HFF cells, HCMV-luciferase reporter, 72 h; hits give low values. activity change, negative = inhibition, % at 57.5 µM. actives 4.5% (n = 410,000); in the data active means activity change below about -60%; inconclusive means no clear call, values can overlap the other calls; inactive means above about -39%
#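 After 16 h attachment at 37C, HFF cells received test compound and HCMV-luciferase (1 PFU/cell); reporter luminescence read 72 h later, data normalized against buffer-only and known inhibitor Salinomycin.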
# HCV inh – qHTS Assay for Inhibitors of Hepatitis C Virus (HCV) | Huh7.5.1 HCVcc-Cre infection, luciferase reporter, 44 h | Potency, µM (top dose mostly 41.8 µM), hits mostly inhibitors | actives 3.4% (n = 340,000) | AID 651820, 2012
#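 Reporter virus HCVcc-Cre (~0.5 moi) infects cells exposed to compound; seeding density 1,000 cells/well with 4 h settling beforehand. Luminescence, 15 sec read, taken 44 h post-infection following a 15 min RT substrate incubation.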
# Numbers stand for hits; n = inactive; u = inconclusive; x = no result given. Unless noted, the call rests on the fitted dose curve; in most records, active means well fitted curve in the direction sought with a large enough effect; inconclusive means small, poorly fitted or top-dose-only effect, or another doubt; inactive means no such curve, though single readings can be large; an effect the other way counts as inactive or inconclusive.
SMILES,SARS PLpro yeast,Pf growth 48h,Pf growth 96h,Sm TGR inh,HCMV inh,HCV inh
CCC(=O)N(Cc1ccc(S(N)(=O)=O)cc1)C1CC(=O)N(c2ccccc2)C1=O (stereo unspecified),n,n,u,n,n,n
COc1cc(CNS(=O)(=O)c2ccc3c(c2)CC(C)N3C(=O)C2CCC2)cc(OC)c1OC (stereo unspecified),n,n,u,n,n,10µM
Cc1cccc(CN2C(=O)N/C(=C/c3cc(C)n(-c4ccccn4)c3C)C2=O)c1,n,13µM,x,n,n,1.8µM
COC(=O)c1ccccc1NC(=O)C1CC(=O)N(c2ccc(C)c(C)c2)C1 (stereo unspecified),n,x,4.1µM,n,n,n
O=C(COc1ccc2ccccc2c1)NNC(=O)c1cnccn1,n,15µM,9.3µM,n,n,n
COC(=O)c1c(-c2ccco2)csc1NC(=O)C1CC=CCC1C(=O)O (stereo unspecified),n,n,u,45µM,n,n
CC(=O)c1c(C)[nH]c(C(=O)OCC(=O)Nc2cccc(S(=O)(=O)N(C)C)c2)c1C,n,u,u,n,-61,6.3µM
COc1ccccc1CNc1ncnc2onc(-c3ccc(Cl)cc3)c12,x,x,x,n,n,x
CNC(=O)c1ccc2cc(OC)c(OC)cc2c1,x,x,x,x,n,x
C/C(=N/O)c1cccc(N2Cc3ccccc3C2)c1,n,13µM,u,22µM,n,u
CCc1ccc(CCC(=O)Nc2sc3c(c2C#N)CCCC3)o1,n,n,x,n,-75,4.5µM
O=C(Nc1cccnc1)c1cn(-c2ccccc2)nc1-c1cccs1,n,0.59µM,n,n,n,u
CC1=C(C(=O)OC(C)C)C(c2ccc(C)o2)C(C(=O)OC(C)C)=C(C)N1,n,10.4µM,u,u,n,n
O=C(CN1C(=O)NC2(CCc3ccccc32)C1=O)NCC(=O)Nc1ccc(F)cc1 (stereo unspecified),n,u,n,n,n,n
Cc1ccccc1C(=O)N1CCC(C(=O)NN2C(=O)NC3(CCC(C)CC3)C2=O)CC1 (stereo unspecified),n,n,n,n,n,n
O=C1/C(=C\c2cccs2)N=C(c2cccs2)N1Nc1ccccc1,n,n,x,n,-78,u
COc1ccc(CCNC(=O)c2cc(Nc3ccccc3)nc3ccccc23)cc1OC,x,x,x,n,n,x
O=C(CSCc1ccc(Cl)cc1)NCc1ccccn1,u,n,n,n,n,n
Cc1ccc(-c2csc3ncnc(N4CCN(C(=O)c5ccccc5)CC4)c23)cc1,n,8.3µM,x,n,-70,u
CCCCN(C=O)c1c(CC)nc2ccc(C(=O)N3CCCCC3)cn12,x,x,x,x,n,x
Cc1ccc2[nH]c3c(=O)n(CC(=O)N4CCN(C)CC4)ncc3c2c1,x,n,7.4µM,n,n,n
CCc1c(C)nc2c(C#N)c(C)[nH]n2c1=O,n,n,5.2µM,n,n,n
Cc1ccc(C(C(=O)NC2CCCCC2)N(C(=O)CCCC(=O)Nc2ccccn2)c2ccc3c(c2)OCCO3)cc1 (stereo unspecified),n,u,u,n,-63,n
C[C@@H]1CCCCO[C@@H](CN(C)S(=O)(=O)c2ccc(Cl)cc2)[C@@H](C)CN([C@H](C)CO)C(=O)c2cc(N(C)C)ccc2O1,x,x,x,x,n,x
O=C1CC(c2ccc(F)cc2)c2cc3c(cc2N1)CCC3 (stereo unspecified),n,15µM,n,n,n,u
SMILES,SARS PLpro yeast,Pf growth 48h,Pf growth 96h,Sm TGR inh,HCMV inh,HCV inh
O=C(O/N=C1\CCS(=O)(=O)c2sccc21)c1c(F)cccc1F,n,n,n,x,n,n
CCOC(=O)N1CCC(N2C(=O)c3ccccc3C2Nc2ccc(C)cc2)CC1 (stereo unspecified),n,x,9.3µM,n,n,n
CCN(C(=O)c1ccc(S(=O)(=O)N(C)C)cc1)C(C)C(=O)Nc1ccc(C)cc1 (stereo unspecified),n,n,u,n,n,n
CC(C)CN1CCC(=O)N([C@H](COc2ccccc2)c2ccccc2)CC1,n,u,u,n,n,n
Cc1ccc(-n2c(SCC(=O)Nc3cccc(S(=O)(=O)NC4=NCCCCC4)c3)nc3ccccc3c2=O)cc1C,n,u,u,n,n,n
CC1CCN(S(=O)(=O)c2ccc3c(c2)N(CC(=O)NCCN2C(C)CCCC2C)C(=O)CS3)CC1 (stereo unspecified),n,u,n,n,n,n
Cc1ccccc1C(=O)N1CCC(C(=O)Nc2ccc(F)cc2F)CC1,x,x,x,n,n,x
Oc1ccc2c(ccc3[nH]cnc32)c1,n,u,n,n,n,n
CC(C)Oc1ccc2ccccc2c1CNC[C@H]1O[C@@H](n2cnc(C(N)=O)n2)[C@H](O)[C@@H]1O,x,x,x,x,n,5.01µM
c1ccc(C2=Nn3c(nnc3-c3ccncc3)SC2)cc1,n,n,n,n,-73,n
O=C(Nc1ccc(-c2ccccc2)cc1)c1ccco1,n,n,4.65µM,n,-64.1,n
Cc1ccc2cc(/C=C(\C#N)C(N)=O)c(N3CCCCC3)nc2c1,n,n,n,n,n,14.1µM
Cc1ccc(C)c(CN2CCC(CNC(=O)Cn3ncc4c([nH]c5ccccc54)c3=O)CC2)c1,x,x,x,n,n,x
CCOC(=O)C1CCN(C(=O)C2c3ccccc3C(=O)N(C)C2c2ccc(OC)cc2)CC1 (stereo unspecified),n,n,u,n,n,n
O=C(NCc1ccccc1)c1ccc(CN2CCC(Cc3ccccc3)CC2)cc1,n,13µM,n,n,n,10µM
CCc1nonc1NC(=O)c1oc2cc(Br)ccc2c1C,n,9.3µM,u,n,n,n
Cc1ccc(C)c(N2CCN(c3nc4ccc(Cl)cc4n4cnnc34)CC2)c1,x,x,x,n,u,x
O=C(O)CN1C(=O)C(=O)N(Cc2ccc(Cl)c(Cl)c2)C1=O,n,n,u,n,n,n
Cc1nn(C)c(C(=O)Nc2ccc(Br)cc2F)c1Br,n,n,n,n,n,n
Cc1ccccc1N1C(=O)CSC1=C(C#N)C#N,n,n,n,n,n,u
Cc1cc2nc(-c3ccc(SCC(=O)N4CCc5ccccc54)nc3)[nH]c2cc1C,n,u,u,n,n,5µM
Cc1ccn2c(C(C)O)nnc2c1 (stereo unspecified),x,x,x,x,n,x
O=S(=O)(NCC(c1ccco1)N1CCCCC1)c1cccc(C(F)(F)F)c1 (stereo unspecified),n,u,7.4µM,n,n,u
COc1ccc(CNC(=O)C(=O)NCC(c2cccs2)S(=O)(=O)c2ccc(C)cc2)cc1 (stereo unspecified),x,x,x,40µM,n,x
COCCCN(C(=O)CCSc1ccc(F)cc1)c1c(N)n(Cc2ccccc2)c(=O)[nH]c1=O,n,12µM,u,n,n,n
CC(/C=N/NC(=O)c1cc(C(C)C)[nH]n1)=C\c1ccccc1,n,n,n,n,n,u
